CYP2C19 inh – human CYP2C19 inhibition | P33261 | CYP2C19 Supersomes, luciferin-H EGE luminescence, 30 min | inhibition, % at 5 µM | actives 21% (n = 96,000) | AID 778;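 active = CYP2C19 inhibition above a set limit at 5 µM in the primary screen, cut at about 50% in these data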;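 also: plate controls were negative control wells for no effect and 2.5 mM tranylcypromine positive control for full effect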
CYP2C19 act – increases human CYP2C19 enzyme activity | P33261 | recombinant CYP2C19, luciferin-H EGE luminescence; hits give high values; 0 = fully inhibited enzyme, 1 = untreated enzyme | activation factor at 5 µM | 96,000 tested, under 10 active | AID 1025;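 active = activation factor of at least 2 at 5 µM in the primary screen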;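 also: 0 = wells with 2.5 mM tranylcypromine and 1 = vehicle-only wells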
CYP2C9 inhib – blocks human cytochrome P450 2C9 | P11712 | CYP2C9 Supersomes, luciferin-H conversion, luminescence | inhibition, % at 5 µM | actives 20% (n = 96,000);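 active = blocking of liver enzyme CYP2C9 beyond about 50% at 5 µM, limit read from the data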
Target sequence (P11712 whole entry, looked up): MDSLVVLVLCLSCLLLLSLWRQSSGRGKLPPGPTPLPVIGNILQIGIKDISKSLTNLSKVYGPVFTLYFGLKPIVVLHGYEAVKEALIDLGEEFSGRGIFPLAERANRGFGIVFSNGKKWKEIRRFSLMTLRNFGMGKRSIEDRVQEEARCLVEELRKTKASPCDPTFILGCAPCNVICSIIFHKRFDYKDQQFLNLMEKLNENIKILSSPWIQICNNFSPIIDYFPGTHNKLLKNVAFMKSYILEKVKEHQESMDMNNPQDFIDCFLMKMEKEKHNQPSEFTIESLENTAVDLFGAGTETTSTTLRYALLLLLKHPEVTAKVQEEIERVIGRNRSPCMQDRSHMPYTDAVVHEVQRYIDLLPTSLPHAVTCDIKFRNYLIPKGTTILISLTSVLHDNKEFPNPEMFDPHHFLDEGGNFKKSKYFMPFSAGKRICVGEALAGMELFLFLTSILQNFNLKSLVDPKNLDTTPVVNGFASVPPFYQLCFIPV
PostGolgi yeast – growth inhibition of a yeast mutant, post-Golgi transport screen. post-Golgi transport phenotypic cell assay. inhibition, % at 10 µM. actives 0.9% (n = 98,000). AID 739;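 also: yeast cells grown in 1536-well plates; yeast grown about 18 h at 30C before absorbance read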
CYP2C9 act – CYP2C9 (human) activation. P11712. recombinant CYP2C9, luciferin-H conversion, luminescence; hits give high values; factor 1 = untreated enzyme, 0 = blocked. activation factor at 5 µM. actives 1.4% (n = 96,000);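 active = activation factor of 2 or more for CYP2C9 at a 5 µM dose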;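 also: 0 = sulfaphenazole-blocked wells and 1 = vehicle-only wells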
PostGolgi ctrl – inhibits growth of the yeast control strain; efflux-deficient yeast background strain, growth absorbance A615, 16 h; inhibition, % at 10 µM; actives 5% (n = 98,000)
* = called active by the depositor; · = no result given. Shown are actives, neighbours in structure and some others; about 32% of the full set was active somewhere. Rule as the data show it, unless noted: active = inhibition above about 30%; inactive = the rest.

SMILES	CYP2C19 inh	CYP2C19 act	CYP2C9 inhib	PostGolgi yeast	CYP2C9 act	PostGolgi ctrl
CCOC(=O)CCP(=O)(O)C(O)c1ccccc1 (configuration not stated)	-14.6	1.1	-4.5	10.8	1	5.5
CCOc1ccc(NS(=O)(=O)c2ccc(NC(=S)NC(=O)C(C)C)cc2)cc1	82.0*	0.2	95.1*	-3.4	0	11.8
CCOC(=O)c1ccccc1NC(=O)c1cncc(Br)c1	13.7	0.9	-4.5	-3.4	1	15.8
CCOC(=O)N=S(=O)(Oc1ccc([N+](=O)[O-])cc1)c1ccccc1 (configuration not stated)	77.8*	0.2	28.9	17.2	0.7	26.1
Cc1ccc2nc(Nc3nc(CSc4nnnn4-c4ccccc4)cc(=O)[nH]3)nc(C)c2c1	67.0*	0.3	79.7*	12.5	0.2	23.3
CCOCCn1c(SCCc2ccccc2)nc2c1c(=O)[nH]c(=O)n2C	14.8	0.9	73.5*	-1.3	0.3	15.5
Cn1c(=O)c2c(nc(NCc3cccnc3)n2Cc2cccc(C(F)(F)F)c2)n(C)c1=O	53.1*	0.5	69.3*	-1.3	0.3	3.0
CCn1c(COc2ccccc2)nnc1SCC(=O)C(C)(C)C	22.7	0.8	27.0	-6.3	0.7	5.2
O=C1CC(O)(C(F)F)Oc2ccc3ccccc3c21 (configuration not stated)	84.7*	0.2	59.6*	-9.8	0.4	11.2
Cc1ccc(S(=O)(=O)n2nc(-c3ccc(Cl)cc3)nc2NCc2ccco2)cc1	67.7*	0.3	47.9	-17.9	0.5	3.4
O=C1N(Cc2ccccc2F)c2ccccc2C12OCCCO2	57.3*	0.4	-38.8	-12.8	1.4	8.3
O=c1ccc(Oc2nc(N3CCCCC3)nc(N3CCCCC3)n2)n[nH]1	-0.5	1	-15.4	1.7	1.2	0.9
O=C(CCN1CCc2ccccc2C1)Nc1cccc(F)c1	91.5*	0.1	49.6	3.4	0.5	9.0
O=C(CCS(=O)(=O)c1cccs1)NC1CCCCCC1	11.9	0.9	-0.7	8.5	1	5.2
CCn1ncc(C2=NOC(C(=O)NCc3ccccc3)C2)c1C (configuration not stated)	56.9*	0.4	23.0	-7.7	0.8	4.8
CN(CC(=O)N1CCN(c2ccccc2)CC1)S(=O)(=O)c1cnc[nH]1	91.7*	0.1	100.4*	3.2	0	35.9*
COc1ccc(N(CC(=O)Nc2ccc3c(c2)OCCO3)S(C)(=O)=O)c(OC)c1	25.8	0.7	83.6*	-0.5	0.2	4.5
CC1CC(C)CN(C2CCN(Cc3cccnc3)CC2)C1 (configuration not stated)	2.6	1	12.2	-1.9	0.9	25.5
CN(CC(N)=O)S(=O)(=O)c1ccc(F)cc1	0.0	1	-5.3	-5.5	1.1	2.3
O=C(/C=C/c1ccccc1)CC(O)(c1ccccc1)C(F)(F)F (configuration not stated)	64.6*	0.4	45.3	5.6	0.5	70.5*
COc1cc(C(=O)N2CCC(c3nc(-c4cccnc4)no3)CC2)cc(OC)c1OC	-12.1	1.1	-6.8	-7.4	1.1	5.6
CN(Cc1cnn(C)c1)C(=O)c1sc2cccc(Cl)c2c1Cl	-35.2	1.4	-3.9	-2.6	1	5.3
CN(CC(=O)Nc1ccc(F)c(Cl)c1)S(=O)(=O)c1cccc2nsnc12	·	·	·	8.2	·	0.0
COc1ccc(OC)c(NC(=O)C2CC(=O)N(c3ccc(Br)cc3)C2)c1 (configuration not stated)	86.5*	0.1	84.1*	8.5	0.2	18.8
O=C1C=C(N2CCN(C3=CC(=O)CCC3)CC2)CCC1	-0.1	1	-12.8	-0.3	1.1	-4.5
SMILES	CYP2C19 inh	CYP2C19 act	CYP2C9 inhib	PostGolgi yeast	CYP2C9 act	PostGolgi ctrl
Cc1ccc(-n2nnnc2-c2cnc3ccc(Cl)cc3c2-c2ccccc2)cc1	26.9	0.7	39.9	1.4	0.6	28.9
Cc1ccnc(NS(=O)(=O)Cc2ccccc2)c1	-15.8	1.2	-2.9	-1.2	1	1.6
CCCCNC(=O)OC(C)CNC(=O)Oc1cccc(C)c1 (configuration not stated)	22.3	0.8	9.7	7.4	0.9	-4.7
O=C(Nc1ccc2c3c(cccc13)CC2)c1ccc(Br)o1	-3.1	1	-35.6	-4.7	1.4	19.6
CC(C)Cn1c(C(C)C)nc([N+](=O)[O-])c1S(=O)(=O)c1ccc(F)cc1	66.4*	0.3	13.1	11.9	0.9	17.6
O=C(O)CC1Oc2ccc(Cl)cc2NC1=O (configuration not stated)	7.7	0.9	55.4*	-4.9	0.4	-5.6
C=COC(=O)CSc1snc(SCC(=O)OC)c1C#N	5.1	0.9	14.9	11.1	0.9	2.8
COc1cccc2c(=O)n(CC(=O)N3CCN(c4ccccc4)CC3)ccc12	·	·	·	-8.7	·	0.1
COc1cccc(C2=CC(c3ccc(N(C)C)cc3)n3ncnc3N2)c1 (configuration not stated)	30.4	0.7	53.2*	-0.7	0.5	8.0
